Results as given in PubChem BioAssay (NCI).
Several values for one entry are separate records, joined by “and”; a condition that tells them apart may be missing. Equal entries are not always repeated. The panel holds about 83,000 compounds, 20% with a hit somewhere; the sample as a whole holds those more often.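 Note: values are percent growth. 100 is the growth of untreated cells, values between 100 and 0 indicate rising inhibition; between -100 and 0 indicates cell death.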 Values without a mark were called inactive. Activity calls are given as the source filed them. The calls were made as follows: active = growth percent below 10; inactive = the rest.

System: MDA-MB-468 breast
Assay: NCI-60 one-dose screen, 48 h (100 = growth as untreated, 0 = no growth, -100 = all killed)
Conditions: 10 µM unless noted

Structure (SMILES)	growth
Nc1ccccc1Nc1ccccc1	120% and 118%
CC(C)(C)c1nc2c(s1)c1nc(N)ncc1c1ccc(NS(=O)(=O)c3c(F)cccc3F)c(F)c12	60.2%
CSc1nc(N)c2c(n1)NC(c1ccccc1)C1CCc3ccccc3C1=N2 (stereo not given)	76.4%
C[Se]C(=O)CC1=C2C=C(F)C=CC2/C(=C\c2ccc(S(C)=O)cc2)C1C (stereo not given)	-46.2% (active)
COc1cccc(CNc2c3ccccc3nc3ccccc23)c1OC	1.08% (active)
CC(C)(C)n1cc(-c2ccnc(NCCCNS(=O)(=O)c3ccc(F)cc3)c2)c(-c2cccc(O)c2)n1	24.3%
CO[C@@H](C(=O)N1Cc2[nH]nc(NC(=O)c3ccc(N4CCN(C)CC4)cc3)c2C1)c1ccccc1	50.7%
CC(C)CCN(CCC(C)C)CC(O)c1cc2c(c3ccccc13)CCCC2 (stereo not given)	54%
CCn1c(SCC(=O)Nc2cccc(C(=O)/C=C/c3cc(OC)c(OC)c(OC)c3)c2)nc2ccccc2c1=O	31.8%
CC(=O)Nc1cccc(-c2ccc3c(c2)NC(=O)/C3=C\c2ccc[nH]2)c1	21.1%
CCOC(=O)c1[nH]cc2c1CCc1sc(Nc3ccccn3)nc1-2	46.9%
NNC(=O)N/N=C1\C(=O)N(c2nccs2)C(=O)C(=O)C1c1nc2ccccc2s1 (stereo not given)	106%
O=C(NCc1ccccc1)C1CN(c2ccc(Cl)cc2)N(c2ccc(Cl)cc2)C1=O (stereo not given)	71.5%
CCOC(=O)CC1CSC(N/N=C/c2ccc(-n3cccn3)cc2)=N1 (stereo not given)	95.3%
COc1cc(C(C)n2cc(-c3ccccc3)nn2)ccc1OC1CCCC1 (stereo not given)	5.07% (active)
CCO/C=N/C1=C(C#N)C(c2ccc(F)cc2)c2sc3c(CC)cccc3c2O1 (stereo not given)	7.27% (active)
O=C(NCc1ccccc1)C(Cl)Cl	85.2%
CCNc1nc(N2CC(=O)Nc3cc(OC)ccc32)c2ccccc2n1	1.34% (active)
O=C(N/N=C/c1cccs1)c1[nH]c2ccc(Br)cc2c1-c1ccccc1	-8.42% (active)
Cn1c(=O)c2c(nc3n(-c4ccc(Cl)cc4Cl)c(Sc4nc(-c5ccccc5)c(C#N)c(=O)[nH]4)cn23)n(C)c1=O	60.5%
C=C1C(=O)O[C@H]2[C@H]1CC/C(COC(=O)NCc1nc3ccccc3[nH]1)=C\CC[C@@]1(C)O[C@@H]21	43.7%
CN1CCN(CCCn2c(=O)c3sc4ncccc4c3n3nnc(-c4ccccc4)c23)CC1	-62% (active)

Structure (SMILES)	growth
O=C(c1ccc(Br)cc1)C(Br)C(c1ccc(Cl)cc1)C(c1ccccc1)[N+](=O)[O-] (stereo not given)	80.7%
CC(C)C(=O)OCCOc1ccc(C(C)(C)C)cc1	102%
CNc1nc(NC2CCCC2)nc(Sc2ccc(OC)cc2)n1	42.5% [100 µM]
Nc1nc(-c2cc3c(cc2Cl)NC(=O)/C3=C/c2ccccc2)cs1	33.7%
CCOC(=O)c1ccc(NC(=O)Nc2ncc(Cl)cc2Cl)cc1	95.1%
C=CCn1c(SCC(=O)Nc2ccc(C(=O)/C=C/c3cc(OC)c(OC)c(OC)c3)cc2)nnc1-c1ccccc1	82%
COC(=O)[C@]12CC[C@@H](C)[C@H](C)[C@@H]1C1=CC[C@@H]3[C@@]4(C)C(c5ncon5)=C[C@@](C)(CO)C4=CC[C@@]3(C)[C@]1(C)CC2	-28.9% (active)
O=C(Nc1ccc(Cl)cc1Cl)Nc1ccc(-c2cccnc2)cc1N1CCC(CO)CC1	23%
COC(=O)[C@@H](Cc1c[nH]c2ccccc12)NC(=O)[C@H](Cc1ccccc1)NCc1ccncc1	103%
C/C(=N/N=C(N)N)c1ccc(N)cc1	75.5%
COc1cccc(NC(=O)c2sc3nc4c(cc3c2N)C(=O)CCC4)c1	49.5%
N=C(N)N=Nc1ccc(NN=C(N)N)cc1	103%
O=C1CC2C=CCN2C=C1NC(=O)C1CCCCC1 (stereo not given)	96.2%
CCOc1ccc(NC(=O)CSc2oc(-c3ccccc3)nc2S(=O)(=O)c2ccc(F)cc2)cc1	58.4%
O=C1/C(=C/c2ccccc2)SC(=S)N1CCc1ccc(O)cc1	73.9%
COc1ccc(Cl)cc1NC(=O)c1cc2c(n1C)-c1nc(NC(=O)C(C)C)sc1CC2	88.5%
COC1=C(OC)C(=O)c2ccccc2C1=O	-34% (active)
OCC1CCC(O)C(CO)N1 (stereo not given)	104%
Cc1ncc(C(=O)Nc2ccc(CN3CCN(C)CC3)c(C(F)(F)F)c2)cc1C#Cc1c(N)ncc2ccccc12	-74.8% (active)
CCOC(=O)c1c(-c2ccc(OC)cc2)c(C#N)c2c(C#N)c(N)nn2c1N	13.2%
O=C(/C=C/c1c[nH]c2ccccc12)c1ccc(O)c(CN2CCN(c3ccc(F)cc3)CC2)c1	97.4%
CCc1c(Nc2ccccc2C)nc(N)[nH]c1=O	105%

Structure (SMILES)	growth
CCOC(=O)Sc1ncnc2nc[nH]c12	75.3%
C=C[Si](OC(C)=O)(OC(C)=O)OC(C)=O	109%
O=C1Nc2ccccc2/C1=C\c1c(-c2ccc(F)cc2)nc2ccccn12	40.8%
O=C(N/N=C/c1ccc(Cl)cc1)c1[nH]c2ccc(Cl)cc2c1-c1ccccc1	33.7%
CCOc1c(B(O)O)cccc1-c1nc2ccc3[nH]ncc3c2c2c1CCCC2	51.1%
COc1cc(OC)c(NC(=O)C(Sc2nc(C)cc(C)c2C#N)c2ccccc2)cc1Cl (stereo not given)	93.6%
COC(=O)CCCNCCCn1ccc2cc(NCc3cccc(-c4ccccc4)c3C)ccc21	53.4%
O=C(Nc1ncc(Cc2ccccc2)s1)c1ccc2c(c1)OCCO2	28.2%
NC(=O)c1ccc[n+](Cc2ccc(Cl)cc2Cl)c1	101%
Clc1ccc(N/N=C(\c2ccccc2)c2ccccn2)nc1	-24.9% (active)
Nc1nc2c(nnn2Cc2ccc(Cl)c(Cl)c2)c(=O)[nH]1	103%
COc1ccc(CCc2nc3cc(-c4c(C)noc4C)ccc3n2CCN2CCOCC2)cc1	9.69% (active)
O=C1c2ccccc2C(=O)c2c([N+](=O)[O-])ccc(Cl)c21	-5.53% (active)
O=C(NNC(=S)Nc1ccccc1)c1cc2ccc1CCc1ccc(cc1)CC2	67%
O=C(Nc1ccc(-n2ccc3c(NC(=O)c4ccccc4)ncnc32)cc1)Nc1ccc(Cl)c(Cl)c1	-36.7% (active)
CC1(C)C=Cc2cc(/C(N)=N/C(N)=N/c3nc4ccccc4s3)ccc2O1	74.1%
CCN1C(=O)N(c2ccccc2)C2Nn3c(s/c(=C4\C(=O)N(C(C)C)c5ccccc54)c3=O)=NC21 (stereo not given)	108%
O=C(NCCNc1cc(-c2cn(-c3ccccc3)nc2-c2cccc(O)c2)ccn1)Nc1ccc(Cl)c(C(F)(F)F)c1	17.5%
Nc1nc(N)c2c(n1)NC(c1ccc(Cl)cc1)CC(c1ccc(Nc3nc(NCCO)nc(N4CCOCC4)n3)cc1)=N2 (stereo not given)	73.7%
C=C1C(=O)O[C@@H]2[C@@H]3O[C@@](C)(CC/C=C(\C)CCC[C@@H]2C)[C@H](O)C[C@@H]13	-24.9% (active)
COC(=O)/C=C1/CCCCC1(C)C(=O)OC (stereo not given)	103%
CN(C)C(=O)c1ccccc1-n1cnc2ccccc2c1=O	100%

Structure (SMILES)	growth
CC(C)NCC(O)c1ccc(O)c(O)c1 (stereo not given)	89.3% and 104% and 97.9%
O=S(=O)(c1ccccc1)N1CCCc2ccccc21	104%
CC12CCC3c4ccc(O)cc4CCC3C1CCC2=O (stereo not given)	96.4%
CCCCCCCCCCCCCCCCCCOc1ccccc1CC(=O)NCC[N+]1(C)CCOCC1	13.7%
N#Cc1nc(-c2ccccc2)oc1N1CC[C@@H](CO)C1	95.2%
CC/C(=C(/c1ccc(Cl)cc1)c1ccc(OCCN2CCOCC2)cc1)c1ccccc1	91%
COc1ccc(CN2c3ccccc3Sc3ccccc32)c(F)c1	2.44% (active)
CN(C)c1ccc(-c2ccc(-c3ccc(C(=N)N)cn3)o2)cc1	-64.4% (active)
CCCCCCCCCCCCCCCCOP(=O)([O-])OCC[N+](C)(C)C	-24% (active)
O=C1Nc2cc(OC(F)(F)F)ccc2Oc2ccc(-c3ccnc(N4CCNCC4)c3)cc21	-79.4% (active)
COC(=O)c1nc(-c2ccc(C)cc2)oc1S(=O)(=O)N1CCN(c2oc(-c3ccccc3)nc2C#N)CC1	93.9%
CCSc1cnnc2ccccc12	105%
N=C(N)/N=C(\CCc1nc2ccccc2[nH]1)c1nc2ccccc2[nH]1	109%
COc1ccc(-c2nnc(N3CCN(C(=O)CN4CCN(c5ccccc5)CC4)CC3)nc2-c2ccc(OC)cc2)cc1	41.4%
COC1=CC(c2ccc[nH]2)=N/C1=C\c1[nH]c(C)c(C(=O)OCCn2cc(CCC[C@@H]3Cc4cc(O)ccc4C4CC[C@]5(C)[C@@H](O)CC[C@H]5C43)nn2)c1C (stereo not given in full)	78%
Nc1cccc(-c2nc3sccn3c2-c2ccnc(NCCCNS(=O)(=O)c3ccc(C(F)(F)F)cc3)n2)c1	0.59% (active)
CCN1Cc2c(/C=C/c3ccccc3)nc3ccc(OC)cc3c2N(c2cccc(Cl)c2)C1	48.3%
COc1cc(NCCCCCNC(C)(C)C)c2ncccc2c1	-6.36% (active)
CN1CCc2c(sc3nc4n(-c5ccc(Cl)cc5)cnn4c(=O)c23)C1	81.7%
